Reference: the OligoGym collection

These sequences were tested against FANCG (assay: pooled miR-30 sensor sort-seq; sequence = guide strand). Conditions: shRNA.

Sequence	sensor-assay potency score (higher = more potent)
AAGTACAACAGTGCTCTCTGTG	0.113
TGCTGTGTACACCTGGACCAAC	-1.61
TCTCTGTGGATTTCCCATCTTA	-0.461
TAGCTTTCTAGGTACAGGGGGA	-0.426
TAGTAATTCTACCTCAATGAGA	-0.931
TTCTACCTCAATGAGAAACTGC	-0.153
AGTAAGTGTCTCGATTACCTGG	-1.17
TACCTCAATGAGAAACTGCGGG	-0.383
TAAATTCACTAATTGCCACTTT	0.314
TTGGCCTGTCGAACGAGCCGGT	-0.452
TAAGTGTCTCGATTACCTGGGC	-0.142
TAGCAGCTCCAGACTCTCCAGC	-0.96
ATGAAGGCTGCTTAGTGCCTTG	-0.886
TACAACAGTGCTCTCTGTGGAT	-0.172
TTGGGCACCCAGTTGAACCCAG	-0.577
TGTGTCTCCAGCACTCTCTCTA	0.116
TATAGGAATGGTCACATTCCTA	-1.18
TTGGGTAGCAGAGATGATGTGC	0.442
TTGCAGACTATGGAGGAGCCCT	-1.08

The sequences below were run against FANCL in the same assay as above. Conditions: shRNA.

Sequence	sensor-assay potency score (higher = more potent)
TAATAATCTTGCATTCTTCAGT	-0.383
TTAGTGAAGAGACAAACGCAGA	-1.17
TACAATATGGACATTCACCAAA	-0.784
TAGATCAGGAGAGTGCTGCATT	-0.0519
TAAAACTCTGTCTACTAGTTAG	-1.39
TTAGTGATTCTATTGCTGCCAA	0.323
TTCTCTGTTGTACTATTCGATG	-1.72
TTATGGAAACATTATTACCTAA	-1.18
TAATCTTGCATTCTTCAGTTGT	0.333
TTACCTAATGCAATTCTGCGTG	-0.355
TTCTGCAGGATACTTTGCCTTC	-0.558
TAAGGTGGAAGTCTCTTCCCTG	0.0592

The sequences below were run against FASN in the same assay as above. Conditions: shRNA.

Sequence	sensor-assay potency score (higher = more potent)
AAGAACTCCAGGTTGTCCCTGT	0.747
TTCATAGGTGACTTCCAGCAGC	-0.213
TTCAGCTTGCCGGACCGCCGGG	-0.801
TTGAGCTGAAGCCTGCAGGCAG	-0.315
TTGAGCTCCTGCAGCAGTGGGG	-0.482
TTTCTCACAGATACGCTCCATG	-0.419
TAGAGGTGCTGAGCCAGCGGGC	-1.55
TAGGTGGGGATGCTGAGCCGGG	-1.21
TAGTAGACCGTGCAGAGCTGGG	-0.853
